High-throughput results from PubChem BioAssay.
HDAC3 inh: inhibitors of human histone deacetylase 3; O15379; recombinant HDAC3, fluorogenic peptide/trypsin coupled, fluorescence; inhibition, % at 8.3 µM; 320,000 tested, 0.15% active; AID 2718; in the data active = inhibition above about 26%, passing the limit was not always enough; inconclusive = no clear call, values can overlap the other calls
Target sequence (O15379 whole entry, looked up): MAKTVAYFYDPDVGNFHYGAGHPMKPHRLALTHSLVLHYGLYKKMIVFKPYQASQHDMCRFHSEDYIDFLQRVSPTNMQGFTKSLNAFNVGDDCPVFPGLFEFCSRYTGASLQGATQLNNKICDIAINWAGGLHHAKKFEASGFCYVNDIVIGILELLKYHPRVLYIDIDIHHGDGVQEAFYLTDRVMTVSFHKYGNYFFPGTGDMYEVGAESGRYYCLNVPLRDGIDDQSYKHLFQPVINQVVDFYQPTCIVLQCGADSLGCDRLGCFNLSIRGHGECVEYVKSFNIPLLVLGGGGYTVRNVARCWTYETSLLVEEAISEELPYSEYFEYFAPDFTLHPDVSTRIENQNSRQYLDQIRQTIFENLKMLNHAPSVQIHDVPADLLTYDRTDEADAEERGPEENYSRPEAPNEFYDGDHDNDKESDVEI
GRK2 aptamer HTS: human GRK2 inhibition via aptamer displacement. 330,000 tested, 0.59% active. bead flow cytometry, FAM-aptamer displacement from GRK2. AID 488847. inhibition of aptamer binding, % at 10 µM. P25098;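 active = inhibition of aptamer binding above 40%, roughly 3 SD of noise, on plates passing a quality check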;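 note: median bead fluorescence of bound FAM aptamer so fluorescent compounds give negative values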
Rtt109 HAT inh: blocks Candida albicans Rtt109/Vps75 acetyltransferase activity; Q5AAJ8; purified Rtt109/Vps75, ThioGlo CoA-SH fluorescence, 4 h; inhibition, % at 34.9 µM; 330,000 tested, 0.16% active; AID 540336;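 active = inhibition of at least 50% in every replicate; inconclusive = best replicate reaches 50% inhibition but some replicates fall short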
Rce1 inhib: blocks yeast Ras-converting enzyme; 290,000 tested, 0.27% active; AID 2563; yeast membranes, quenched prenylated peptide cleavage fluorescence; calls only; Q03530;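 active = fall in fluorescence gain of 50% or more versus controls, with final raw signal at or below 3038400; inconclusive = same 50% fall but final raw signal above 3038400; inactive = fall in fluorescence gain under 50%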;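 note: plate controls were neutral control wells for no effect and wells lacking membranes for full effect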
ALR inh: human ALR oxidase inhibition via reduced H2O2 | P55789 | purified ALR, DTT oxidation, H2O2 HRP-luminol luminescence | inhibition, % (test concentration not listed) | 290,000 tested, 3.8% active;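 active = mean replicate inhibition above about 79%, with every replicate also reaching it, limit read from the data; inconclusive = only one of the two criteria met; inactive = mean below limit and not every replicate reaching it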
Target sequence (P55789 whole entry, looked up): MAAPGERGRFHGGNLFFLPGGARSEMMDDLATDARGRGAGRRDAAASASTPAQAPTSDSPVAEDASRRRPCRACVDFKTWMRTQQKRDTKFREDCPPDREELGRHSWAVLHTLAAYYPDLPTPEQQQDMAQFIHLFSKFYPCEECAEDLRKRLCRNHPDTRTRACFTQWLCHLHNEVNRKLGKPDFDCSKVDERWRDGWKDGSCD
Efflux pump inh: antifungal efflux pump inhibition, Nile Red retention; S. cerevisiae Candida pump triplex; inhibition, % at 10 µM; 330,000 tested, 0.44% active;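 active = plate passing quality check with inhibition over a set limit, or well fluorescence over plate mean plus 4 SD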;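 note: Nile Red retained in pooled yeast measured as flow cytometry median fluorescence; 0% = buffer negative control and 100% = Enniatin B positive control; higher means more Nile Red kept so more efflux inhibition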
Active calls of the source: *; i = inactive; ? = inconclusive; nt = not tested or not shown; + = active, no number; ! = repeats disagree. Compounds with a hit are over-represented: about 4.5% of the library has one in this group of screens.

SMILES	HDAC3 inh	GRK2 aptamer HTS	Rtt109 HAT inh	Rce1 inhib	ALR inh	Efflux pump inh
COC(=O)c1ccccc1S(=O)(=O)N1CCC(C(=O)OCC(=O)c2ccccc2OC)CC1	-1.8	0.0	9.6	i	-5.1	0.0
O=C(CSc1nc2ccccc2s1)CSc1nc2ccccc2s1	12.9	0.0	-11.3	i	-7.5	0.3
CCOC(=O)N1CCC(N2Cc3cccc(C(=O)Nc4ccc(N(CC)CC)cc4C)c3C2=O)CC1	12.0	1.0	-2.7	i	49.7	0.0
O=C(CSc1nnc(-c2ccco2)o1)c1ccc(F)c(F)c1	9.3	1.0	-0.6	i	28.0	-0.2
CN(C)c1ccc(NC(=O)COC(=O)CNC(=O)c2cccs2)cc1	-9.1	0.0	-3.8	nt	95.9*	-0.1
CC(Nc1cc(C)cc(C)c1)=[N+](C)CCNS(=O)(=O)c1ccc(Cl)cc1	4.2	48.0*	-3.3	i	0.4	0.2
CC(=O)C1=C(O)C(=O)N(Cc2ccccc2)C1c1cccs1 (stereo not drawn)	?	5.0	2.9	i	1.9	-0.1
COc1cc2c(cc1OC)CN(C(=O)CSc1ccccc1C)CC2	-3.7	3.0	-3.6	nt	-10.4	0.2
COc1ccc(NC(=O)CSCc2ccccc2C)cc1	-6.4	0.0	0.5	i	84.0*	0.1
O=C(O)c1[nH]c2ccccc2c1-c1ccccc1	-5.6	0.0	-0.7	i	98.0*	0.1
O=C(Cc1ccc(F)cc1)N1CCN=C1SCc1ccc([N+](=O)[O-])cc1	-0.2	0.0	7.4	i	98.5*	-0.4
CC(Sc1nnc(C2CC2)n1C1CC1)C(=O)Nc1cccc(S(=O)(=O)N2CCOCC2)c1 (stereo not drawn)	1.8	1.0	0.6	nt	-10.6	-0.1
CN1C(=O)CCC(CCC(=O)O)(c2ccccc2O)C1=O (stereo not drawn)	1.4	5.0	1.0	i	0.5	0.0
COC(=O)c1c(NC(=O)COC(=O)[C@@H](NS(=O)(=O)c2cccc(Cl)c2)C(C)C)sc2c1CCC2	-2.3	0.0	-0.3	i	1.2	0.2
CN(CC(=O)Nc1ccccc1Cl)C(=O)CSc1nc2ccccc2s1	-1.0	0.0	2.5	i	84.7*	0.2
COc1ccc(-c2nc(CS(=O)CC(=O)N3CCCC3)c(C)o2)cc1 (stereo not drawn)	-0.2	0.0	-11.6	i	99.0*	0.0
O=c1c2c3c(sc2nc(NCCO)n1Cc1ccco1)CCCCC3	-2.8	4.0	-1.5	i	8.3	0.3
CC(Oc1ccccc1Cl)C(=O)N(Cc1cccs1)C1CCS(=O)(=O)C1 (stereo not drawn)	0.1	0.0	14.6	i	-2.7	0.0
Cc1nc(N2CCCCC2C)c2c(C)c(C(=O)Nc3ccccc3C(F)(F)F)sc2n1 (stereo not drawn)	4.9	0.0	-2.2	+	-0.6	0.4
CCCN(C(=O)CCNC(=O)Cn1cnc2ccccc2c1=O)c1cccc(C)c1	-5.6	0.0	3.1	i	-0.2	0.0
Cc1sc2nc(CSCC(=O)NC3(C#N)CCCCC3)[nH]c(=O)c2c1C	-0.4	3.0	5.1	nt	95.4*	0.3
Nc1nnc(SCC(=O)OCC(=O)Nc2ccc(Br)cc2)s1	3.2	0.0	-5.6	i	99.2*	0.7
COCCCn1c(SCC(=O)OC2CCCCC2)nnc1-c1ccco1	4.2	4.0	1.7	i	-0.4	-0.1
FC(F)(F)c1ccc(Cl)c(-n2c(-c3cc(C4CC4)[nH]n3)n[nH]c2=S)c1	6.6	1.0	2.0	i	77.8*	0.1
CN(C)c1ccc(/C=C/c2cccc[n+]2[O-])cc1	4.6	0.0	-49.4	nt	?	0.1
SMILES	HDAC3 inh	GRK2 aptamer HTS	Rtt109 HAT inh	Rce1 inhib	ALR inh	Efflux pump inh
N#Cc1ccsc1NC(=O)CN1CCN(c2ccc(O)cc2)CC1	-0.9	0.0	0.4	i	99.4*	0.0
Cc1ccc(S(=O)(=O)N2CCOCC2)cc1NC(=O)COC(=O)Cc1cccs1	-1.4	0.0	-1.7	i	-5.1	0.0
Cc1nc([N+](=O)[O-])c(Sc2nc3ccccc3n2C)n1Cc1ccccc1	-5.8	3.0	5.4	i	98.1*	0.6
CCN(CC)c1ccc(NC(=O)CNCc2ccccc2Cl)c(C)c1	0.8	0.0	3.9	i	98.9*	-0.1
O=C(CSc1nc2[nH]ncc2c(=O)[nH]1)Nc1ccccc1	-4.5	0.0	nt	i	-3.6	-0.4
Cc1ccc(-c2nc(CS(=O)CC(=O)NCCN3CCOCC3)c(C)o2)cc1 (stereo not drawn)	5.7	5.0	-27.1	i	99.3*	0.0
Cc1cc(C)c(NC(=O)CN2C(=O)NC3(CCc4ccccc43)C2=O)c(Cl)c1 (stereo not drawn)	-1.7	0.0	-6.6	nt	27.2	-0.3
COc1ccc(-[n+]2c(C)cc(/C=C3\Sc4ccccc4N3C)cc2C)cc1	19.0	79.0*	74.0*	i	94.9*	0.1
Cc1csc(NC(=O)CCCC(=O)c2ccccc2)n1	-3.8	2.0	-1.8	i	-10.2	-0.1
CS(=O)(=O)n1nc(OC(=O)c2cccs2)cc1N	92.6*	nt	-8.7	i	89.1*	nt
Nc1ccccc1Oc1ccc2ccccc2c1	1.9	1.0	11.0	+	24.1	0.1
Cc1c(O)ccc(NS(=O)(=O)c2ccccc2)c1C	-7.0	1.0	5.0	i	98.8*	0.0
CCCCn1c(N)c(N(CC(C)C)C(=O)C2=NN(c3ccccc3)C(=O)CC2)c(=O)[nH]c1=O	-0.5	0.0	3.2	nt	-3.3	-0.1
COc1cccc(C(=O)Nc2cccc(-c3ccc4nncn4n3)c2)c1OC	-2.2	17.0	29.2	i	9.9	0.0
CN(C)c1ccc(/C=N/NC(=O)CNC(=O)c2ccco2)cc1	-11.2	0.0	-5.3	+	54.0	0.1
Cc1ccc(NC(=O)CSc2nc(=O)n(CCCN3CCOCC3)c3c2CCCC3)cc1	1.4	0.0	0.6	i	97.5*	0.2
O=C(c1ccc2c(c1)N(Cc1ccccc1)CCS2)N1CCCCC1	0.1	0.0	-0.7	i	98.9*	0.3
COc1ccccc1CC(=O)N1CCCC(CCC(=O)NCc2ccccc2F)C1 (stereo not drawn)	-1.8	1.0	27.6	i	nt	0.1
COc1ccc(N2CCN(CC(O)COc3ccc(C)c(C)c3)CC2)cc1 (stereo not drawn)	7.6	0.0	1.1	i	97.5*	-0.3
N#CC1=C(c2ccccc2)/C(=C/c2ccccc2)OC1=O	1.9	0.0	3.1	i	-2.5	-0.2
CCN(CC)c1ccc(CN2CCCCCC2)cc1	0.5	0.0	-1.2	i	97.6*	-0.1
CC(C)C[C@@H](CSc1ccccc1)N1CCN(CCc2ccccc2)CCC1=O	8.8	0.0	2.7	i	-2.8	-0.2
CCS(=O)(=O)c1ccc2oc(Nc3cccc(OC)c3)nc2c1	2.0	1.0	nt	i	97.3*	0.1
Nc1ccc(/C=C/C(=O)c2ccco2)cc1	6.7	0.0	-5.6	i	98.9*	-0.1
Cc1ccc(-n2cc(CN3CCC(O)(c4ccccn4)CC3)c(-c3ccc(F)cc3)n2)cc1	3.6	0.0	-0.8	i	-2.0	0.0
Cc1c[nH]c2cccc(OCC(CNC(C)(C)C)OC(=O)c3ccccc3)c12 (stereo not drawn)	-2.9	0.0	1.3	i	81.2*	-0.1
O=CN1CCCN(Cc2nc(-c3cccc(Cl)c3)no2)CC1	3.8	0.0	-6.6	i	-1.9	-0.1
